From PubChem BioAssay AID720519 (National Center for Advancing Translational Sciences (NCATS), 2013)
Records with an inconclusive call do not appear. Calls follow the shape of the dose curve; as a rule, active = well fitted activation curve with a large enough effect; inconclusive = small, poorly fitted or top-dose-only effect; inactive = flat fitted curve, though single readings scatter.

Assay: qHTS for Inhibitors of Cell Surface uPA Generation: Confirmatory Assay for Cherry-picked Compounds; also: 0% is about no effect
Conditions: cell surface uPA activity generation, qHTS confirmation; series mostly up to 115 µM; inhibition: at the top concentration
Procedure, shortened: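 RAW 264.7 cells at 4000/well, incubated overnight, then treated with compounds. After 24 h at 37 C, viability was read by ATPlite luminescence. An increase in signal indicates blocked uPA-dependent LF entry.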

inhibition, inactive:
O=C(NC[C@H]1CCCO1)c1cccc2c1C(=O)c1ccc(-c3ccc(F)cc3OCc3ccccc3)cc1S2(=O)=O -2.02%
CCOC(=O)C1CCCN(CC(=O)Nc2ccc(C(=O)Nc3ccccc3OC)cc2)C1 (stereo unspecified) 1.94%
CN(c1ccccc1)S(=O)(=O)c1ccc(C(=O)Nc2nnc(C3CC3)o2)cc1 -2.74%
CC[C@]1(C(=O)OC)[C@H]2C(=O)N(C)C(=O)[C@H]2[C@H]2CN(C)C(=NC3CCCCC3)N21 0.58%
Cc1ccn(CCC(=O)N2CCc3ccccc32)n1 -1.7%
COc1ccc(OC)c(N2C(=O)CC(Cc3cc(C)cc(C)c3)C2=O)c1 (stereo unspecified) -2.59%
O=C(Nc1cccc(-c2nn[nH]n2)c1)c1ccc(Cl)s1 -2.78%
CCCCNc1c(-c2ccc(-c3cccc(Cl)c3)cc2)nc2ccccn12 -3.49%
O=C1c2ccccc2[C@@H]2C[C@H](NC34CC5CC(CC(C5)C3)C4)[C@@H](O)CCN12 -0.982%
COC(=O)c1ccc(CN2CCCC(CNC(=O)Cc3ccc(OC)cc3)C2)cc1 (stereo unspecified) -0.65%
CCC(NC(=S)NCc1ccc(F)cc1)c1ccccc1 (stereo unspecified) -0.172%
N#Cc1cccc(NC(=O)Cn2cnc(S(=O)(=O)N3CCOCC3)c2)c1 -0.879%
O=C(CCCC(=O)N1CCN(c2ccccc2F)CC1)c1ccccc1 -0.97%
CCn1c(=O)cc(C(=O)OC)sc1=Nc1ccc(F)c(F)c1 -3.55%
O=C(C[C@H]1C[C@H](C(=O)N2CCOCC2)[C@@]2(CCC3CCCC3)c3[nH]c4cc(-c5ccco5)ccc4c3CCN2C1=O)NCc1cccc(C(F)(F)F)c1 -1.11%
COCCNC(=S)N(CCc1c(C)[nH]c2ccccc12)Cc1ccco1 -2.32%
Cc1ccccc1NC1c2ccccc2C(=O)N1Cc1ccco1 (stereo unspecified) -2.23%
COc1ccc(NC(=O)/C(N=Nc2cc(S(=O)(=O)Nc3ccc(OC)cc3)ccc2OC)=C(\C)O)cc1 -1.65%
CN1CCN(c2ccc(S(=O)(=O)N3CCOCC3)cc2NC(=O)CSCc2ccccc2)CC1 0.329%
Cc1cccc(NC(=O)C2CCCN(S(=O)(=O)c3cccc4cccnc34)C2)c1 (stereo unspecified) -1.96%
CC(C)(C)n1ncc2c(=O)n(Cc3ccc(Cl)cc3)cnc21 -3.05%
